Laboratory results reported in ChEMBL document CHEMBL4513216, “Probing the Open Global Health Chemical Diversity Library for Multistage-Active Starting Points for Next-Generation Antimalarials” (ACS Infect Dis, 2020).
Screen size: about 69,000 compounds; about 8,600 (12%) showed an effect of 50% or more. This is one part of a sample in which strong results are shown more often than they occur.

tested on: Plasmodium berghei; experiment: Screen against P. berghei liver stage (PbLuc), transformed with Luciferase, at 10uM; assay type: functional, HepG2; settings: tested at 10 uM

Compound	INHIBITION [%]
CNC(=O)C1CCCN(C(=O)c2ccccc2-n2cc(CN)cn2)C1 (centres undefined)	1.62
c1cncc(COC[C@@H]2CCC[C@@]23CNCCO3)c1	24
COC(=O)N1CCCC(C(=O)NCCc2c[nH]c3cc(C)ccc23)C1 (centres undefined)	47.9
CC(C)n1[nH]c(=O)c2c1NC(=O)CC2c1cccc(Br)c1 (centres undefined)	-6.61
CCc1nc(N)sc1C(=O)N1CCCC(CCc2ccccc2C)C1 (centres undefined)	55.3
Fc1cccc(Cl)c1CNCCCOc1ccccn1	2.61
CN(CCN1CCOCC1)S(=O)(=O)CC1CCCC1	38.7
CCN1CCC(CC(=O)N2CCN(c3ccccc3OC)CC2C)CC1 (centres undefined)	21.2
CC(=O)N(C)C1CCN(C(=O)c2cccc3c2ccn3C)CC1	9.63
O=C(NC1CC1)[C@H]1CC[C@@H]2[C@@H](CCN2CCOCc2ccccc2)O1	10.4
CCc1[nH]c2c(CNc3cc(C)nc(NC)n3)cc(C)cc2c1C	87.9
Cc1ccnc(C2(C)CCCN2S(=O)(=O)c2ccccc2)n1 (centres undefined)	45.55
O=C(COc1cccc2c1CCC2=O)NCCc1cccs1	63.7
O=C(NC[C@H]1OC[C@@H](NCc2ccccc2)[C@@H]1O)Nc1ccccc1	17.7
N#Cc1ccccc1CN1C[C@H]2CC[C@@H](C1)N(CC1CC1)C2=O	25.1
Cn1cc(N2CC3(CCN(Cc4nccs4)CC3)OCC2=O)cn1	26.3
Cc1ccccc1[C@@H]1CN(Cc2ccc(C(F)(F)F)nc2)C[C@H]1C(=O)O	59.7
Cc1nc(CN2CCC3(CC2)CC(c2cccnc2)C(=O)N3C)cs1 (centres undefined)	34.5
COc1ccc(N(C(=O)c2ccc(C)nc2)C(C)C)cc1F	38
Cn1c(N2CCOCC2)nc2cc(C(=O)N3CCCOCC3)ccc21	-24.6
CC(=O)N1N=C(c2ccncc2)OC1C(=O)N(C)CCc1ccccc1 (centres undefined)	0.618
COCCNc1ccccc1CNC(=O)NCc1ccc(C)s1	64.1
Cc1cc(N(C)C)nc(N2CCn3c(nnc3C3CC3)C2)n1	21.2

Compound	INHIBITION [%]
CN1CCC(CN(C)S(=O)(=O)CC2CCCCC2)CC1	72.3
FC(F)(F)CN1CCC(CNc2nc3ccccc3o2)C1 (centres undefined)	24.8
Cc1ccc(CCNC(=O)N2CCC(Cc3cnn(C)c3)C2)cn1 (centres undefined)	-3.58
CCOc1ncccc1NC(=O)NC1CCN(C(C)=O)CC1	5.7
CCN1CC2(CC1=O)CN(Cc1ccsc1)CCN(C(=O)C(C)C)C2 (centres undefined)	20.9
NC(=O)C1=NC2=NS(=O)(=O)c3ccccc3N2N1Cc1ccc(Br)cc1	1.96
O=C1Nc2ccccc2CC12CCN(CCO)C2 (centres undefined)	-36.2
O=C(c1ccco1)N1CCCC2(CN(Cc3ccsc3)CCO2)C1 (centres undefined)	76.5
CCc1ccc(CN2CCC(CNC(=O)c3ccc(C)nc3)C2)nc1 (centres undefined)	-16.8
NC(=O)C1CCN(C(=O)NCc2cccnc2OCC(F)(F)F)C1 (centres undefined)	56.4
COc1cc2c(cc1CNCc1ccnc(-n3cccn3)c1)OC(C)C2 (centres undefined)	67.8
COc1ccccc1OCCc1nnc(NC(=O)C2CC23CCC3)s1 (centres undefined)	31.97
Cc1ccc(-c2cnc3n2CCN(C)C32CCN(CC3CC3)CC2)cc1	-12.1
O=C(NCc1cccnc1N1CCCCC1)c1ccc2cc[nH]c2c1	2.7
COCC1CCN(c2cc(C3CN(C)CCO3)nc(C)n2)CC1 (centres undefined)	23.9
COC(=O)c1cccn1C1CCN(CCN2C(=O)CCC2=O)CC1	1.75
COC(=O)N1CCC(Nc2ccc(Cl)c(C#N)n2)CC1	8.12
CCc1ncncc1C(=O)NCCNc1ncnc2sccc12	41.3
Cn1ncc2c(N3CCN(C(=O)c4ccsc4)CC3)ncnc21	21.6
Cn1ccc(C(=O)N2CCCC(Cc3cccc4ncccc34)C2)n1 (centres undefined)	75.1
COc1nc2c(cc1C(=O)NCc1noc(-c3ccco3)n1)CCC2	55
CS(=O)(=O)Nc1ccn(Cc2cccc(F)c2)n1	49.1
CC(=O)Nc1cccc(OCCNC(=O)N(C)Cc2ccco2)c1	-52.9

Compound	INHIBITION [%]
OC1CCN(CCCn2ccnc2-c2c[nH]cn2)CC1	-0.273
COc1ccc(-n2cccn2)cc1S(=O)(=O)N1C[C@H](C2CC2)[C@@H](N)C1	12.8
Cc1nc(CN2CCC23CCN(Cc2ccco2)CC3)cs1	49.4
Cc1cnn(CCC(=O)N2CCCN(c3nc(C)cs3)CC2)c1	17.4
Cc1noc(C)c1-c1cc(CCC2CN(C(=O)CN)CCO2)ncn1 (centres undefined)	-7.005
CC[C@@H]1N(Cc2ccsc2)CCC[C@]12CCC(=O)N2CCOC	52.4
CC(C)c1nc(C2CCCN2Cc2ccncc2Cl)no1 (centres undefined)	53.9
CCc1n[nH]c(C2CN(C(=O)c3csnn3)CCO2)n1 (centres undefined)	40.4
O=C(NCC1CCCOC1)c1ccc(-c2ccccc2)[nH]c1=O (centres undefined)	-29.1
CN1CC(=O)N(c2cnn(C)c2)CC12CCN(Cc1nccn1C)C2 (centres undefined)	11.8
CN(C)CCOCC1CN(CCN(C)C)Cc2ccnn2C1 (centres undefined)	-4.23
Cc1nccc(N[C@H]2CN(C(=O)CCN3CCCC3=O)C[C@@H]2C(C)C)n1	55
Cc1c(C(=O)N2CCSCC2)sc2nc(C(F)(F)F)ccc12	14.9
COCCCC1CCN([C@@H]2c3ccccc3C3(CCNCC3)[C@H]2O)CC1	17.5
Cc1ccc(C(=O)N2CCCC(n3cncn3)C2)o1 (centres undefined)	60.1
CC(C)c1nc(-c2cc(C(=O)NCCN(C)C)c3ccccn23)cs1	-2.41
CCn1ccnc1CN1CCCN(C(=O)c2cc(C)nn2CC)CC1	32.3665
Cc1n[nH]cc1CNCc1ccnc(OCC(F)(F)F)c1	28.5
COCc1ccccc1C(=O)NS(=O)(=O)c1ccc2c(c1)CCC(=O)N2	25.5
CCN(C)c1ccc(C(=O)NCCCc2ccccn2)cn1	-17.9
CC(C)CNC(=O)CNc1c(NCc2ccco2)c(=O)c1=O	31.3
Cc1ccc(CCC(=O)N2CCn3c(nnc3C(C)C)C2)cc1Cl	8.41
Fc1cccnc1Oc1cc(F)c(CN2CCCC2)c(F)c1	9.84

Compound	INHIBITION [%]
O=C(NCC1(O)CCC1)c1c(O)cc(Cl)cc1Cl	31
O=C(Nc1nc2c(s1)CCC2)c1cccnc1N1CCOCC1	34
NCCc1c(-c2ccc(F)cc2)[nH][nH]c1=O	39.1
c1cnc(N2CCO[C@H]3[C@H](OCC4CC4)CC[C@@H]32)nc1	21.6
Cc1ncsc1C(=O)N1CCCC1c1c(C)nn(C)c1Cl (centres undefined)	-0.96
Cc1c(NC(C)C(C)C)cccc1C(=O)NCc1nnc(C)n1C (centres undefined)	-20.8
CCOCc1ncn2c1CN(C(=O)Nc1ccccc1)CC2	-27
CC(C)NC(=O)[C@H]1C[C@H]2OCC[C@H]2N(Cc2ccc3ccccc3n2)C1	61.4
c1ccc(OCCNC2CCN(c3ncccn3)CC2)cc1	-32.6
Cn1cc(CN2CCOC(c3nccnc3-c3cccc(F)c3)C2)cn1 (centres undefined)	23
CN(Cc1ccc(F)cc1)C(=O)Cn1nc(-c2ccc(F)cc2)oc1=O	1.58
CCc1ccc(CC(=O)N2CCN(c3nccn3C)CC2)cc1	27
O=S(=O)(NCc1ccccc1)N(Cc1ccccn1)CC1CCCO1 (centres undefined)	-1.91
CCN1CCCC1CNC(=O)Cc1c(C)n[nH]c1-c1ccc(F)cc1 (centres undefined)	38.8
O=C1CC(c2ccncc2)C2(CCN(C(=O)NC3CC3)CC2)N1 (centres undefined)	33.4
Cc1csc(N2CCC(NCC3(O)CCc4ccccc43)CC2)n1 (centres undefined)	42.6
Cc1[nH]ncc1CCCNC(=O)Nc1ccc(S(C)(=O)=O)nc1	22.6
CCN1CC2(CCCCN2C(=O)c2ccsc2)CC1=O (centres undefined)	-8.51
Cc1cc(=O)[nH]c(=O)n1COCc1ccccc1	13.6
CSCCC(C)NC(=O)N1CCSC(C)(C)C1 (centres undefined)	14.9
Cn1cc(NS(=O)(=O)c2ccc(C(F)(F)F)cc2)ccc1=O	60.5
CCCN1CCCN(c2ncccc2C(=O)N2CCCCC2)CC1	25.1
O=C(c1ccsc1)N1CCc2onc(COc3ccccn3)c2C1	45.8

Compound	INHIBITION [%]
CN(Cc1cccnc1)CC1CC12CCN(Cc1nccs1)CC2 (centres undefined)	45.8
O=C(O)c1cccc(CN2CCCC(Cc3ccn[nH]3)C2)c1 (centres undefined)	-0.05
Cc1nc(C)n(CC2CCCN2Cc2nc(-c3ccccn3)no2)n1 (centres undefined)	32.7
O=C(NCCNc1ncccn1)N1CCCC1c1ccc(F)cc1 (centres undefined)	6.11
O=C(NCCCSc1ccc(F)cc1)C1CCc2cn[nH]c2C1 (centres undefined)	50.8
CCSc1ncc(CN2CC[C@@](O)(COC)C(C)(C)C2)cn1	43.5
Cc1csc(C2CCCCN2C(=O)CN(C)C(C)C)n1 (centres undefined)	-19.9
CC(C)(CN1CCCC1)CN1CCC(Cn2cc(C3CC3)nn2)CC1	41.2
O=C(CCc1ccco1)NS(=O)(=O)Cc1ccon1	64
CCc1ncc2c(n1)CN(C(=O)c1c(C)[nH]c3c1C(=O)CCC3)C2	61
Cc1nn(C)c2nc(N(CCOc3ccccc3)CC3CCCO3)sc12 (centres undefined)	85.9
c1ccc(OCc2noc3c2CN(c2ncccn2)CC3)nc1	24.6
O=C(NC1CC1)c1ccccc1NCc1cn2cccnc2n1	-17
O=C1CSc2ccccc2N1Cc1noc(C2CCCO2)n1 (centres undefined)	7.6
COCc1nc2ncc3c(=O)n(-c4ccc(OC)cc4)ccc3n2n1	15
CC(C#N)CSc1ccccc1NCC(=O)NC1CCCCC1 (centres undefined)	54.4
CC1c2ncc(Cn3cccn3)n2CCN1Cc1ccc(F)cc1 (centres undefined)	54.8
CN(C)[C@@H]1CN(C(=O)c2cc3ccc(F)cc3[nH]2)C[C@H]1O	18.15
O=C(c1cnoc1)N1CCC[C@]2(C[C@H](Oc3ncccc3F)CO2)C1	-28.2
Cc1cc(-c2cncnc2)nc(C2CCCN2S(C)(=O)=O)n1 (centres undefined)	31.3
Cc1nc(C)n(CC2CCCN2Cc2nc(-c3ccoc3)no2)n1 (centres undefined)	7.925
Cc1ccc(CC(=O)N2CCc3nnc(N(C)C)cc3C2)s1	12.85
